This is a sample that favours compounds with a hit; in the whole collection about 2% have one here.
PolyA inhibitor: polyadenylation inhibitors in yeast reporter cells, primary screen, luminescence, S. cerevisiae. S. cerevisiae SKY197-pL101 polyadenylation reporter, beta-gal luminescence; efflux-impaired pdr1/pdr3 knockout yeast; score 100 = 6 SD above DMSO. activity score, % at 12 µM. actives 0.02% (n = 300,000). AID 1875, 2009;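 active = lowest replicate activity score at least 50, where 100 means six control SD above control mean; inconclusive = lowest score under 50 but half or more replicates reach 50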;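 also: yeast exposed to compound for 9 h at 30 °C; higher score means more reporter readthrough which indicates perturbed polyadenylation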
Calb FLC: C. albicans growth inhibition with fluconazole, primary screen, CaCi-2 strain, Alamar Blue fluorescence. C. albicans CaCi-2 (fluconazole-resistant clinical isolate) + fluconazole, 48 h. AID 1979, 2009. growth inhibition, % (test concentration not listed). actives 0.57% (n = 300,000);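 active = growth inhibition above about 58% in most replicates, limit read from the data, passing the limit was not always enough; inconclusive = exactly half the replicates above a set limit; inactive = most replicates below a set limit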;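 also: all wells also contain fluconazole at 8 µg/ml as a sub-toxic cotreatment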
Platelet DG rel: inhibitors of platelet dense granule secretion, primary screen, cell-based, MLPCN, human platelets | human platelet-rich plasma, SFLLRN dense granule ATP release, luminescence | inhibition, %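 (compounds screened at 7.5 µM in platelet-rich plasma)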 | actives 0.22% (n = 300,000);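 active = mean replicate score, as percent of positive control, at or above 50; inconclusive = mean below 50 but at least one replicate at or above 50; inactive = mean and every replicate below 50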
Yeast superoxide: reduction of superoxide in aged yeast, primary screen, HTS | S. cerevisiae aged cells, superoxide DHE fluorescence; active compounds read low | superoxide response (% of plate mean), % at 10 µM | actives 0.18% (n = 330,000);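 active = superoxide response under a set limit, about three screen SD below normal, cut at about 65% in these data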;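 also: yeast aged for seven days with compound at 30 °C before DHE staining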
SKKanGAS inh: S. pyogenes SKKanGAS growth inhibitors in kanamycin, primary screen, streptokinase expression inhibitor project, SKKanGAS strain, BacTiter-Glo luminescence; AID 1662, 2009; actives 1.3% (n = 300,000); inhibition, % at 7.5 µM; 6 h;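 active = mean replicate score, as percent of positive control median, at least 50; inconclusive = mean below 50 but one replicate at or above 50; inactive = mean and every replicate below 50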;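 also: strain carries kanamycin resistance gene driven by streptokinase promoter and grows in 40 µg/ml kanamycin; loss of luminescence reflects streptokinase promoter inhibition or plain growth inhibition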
Numbers stand for hits; . = inactive; ? = inconclusive; / = no result shown.

SMILES	PolyA inhibitor	Calb FLC	Platelet DG rel	Yeast superoxide	SKKanGAS inh
CCc1nnc(NC(=O)CCC(=O)NC2CCCC2)s1	.	.	.	.	.
Cc1cnc(C(=O)OCC(=O)c2ccc(Br)s2)cn1	.	.	.	.	.
COc1ccc(-n2nnnc2/C=C\Nc2ccc(C)cc2)cc1	.	.	.	.	.
CCCCCn1c(N)c(-c2nc3ccccc3s2)c2c([N+](=O)[O-])nn(CC)c(=O)c21	.	.	.	.	54.3
COC(=O)c1ccccc1NC(=O)Nc1ccc2c(c1)OCO2	.	.	74	.	.
C(=N\Nc1nc(Nc2ccccc2)nc(N2CCCCC2)n1)/c1ccco1	.	.	.	.	81
O=C(COc1ccc(Br)cc1)NCCCNC(=O)c1ccncc1	.	.	.	.	.
CCOC(=O)c1cnc(-n2nc(C)cc2C)nc1NNc1nc(C)cc(C)n1	.	.	.	.	80
O=C(C[C@@H]1C/C=C/CC[C@@H](Cc2ccc(F)cc2)C(=O)OC[C@H](Cc2ccccc2)NC1=O)N[C@H](CO)Cc1ccccc1	/	/	/	.	/
N#CCN(C(=O)COC(=O)CCCNC(=O)c1ccc(Cl)cc1)c1ccccc1	/	/	/	.	/
CN1CCN(c2cc3c(c4c2[nH]c2ccccc24)C(=O)CC(C)(C)C3)CC1	.	101.0	.	.	.
Cc1cc(C)c(S(=O)(=O)ON2C(=O)c3ccccc3C2=O)cc1C	.	.	.	.	.
COc1ccc(OCC(O)CNS(=O)(=O)c2ccc(NC(C)=O)cc2)cc1 (stereo unspecified)	.	.	.	.	.
Cc1cc(Nc2ccccc2)n(-c2nc3ccccc3[nH]2)n1	.	.	.	.	114
C[N+]1(C2CCC3CCCC2C3O)CCCCC1 (stereo unspecified)	.	.	.	.	.
Cc1ccc(-c2nc(-c3cccnc3)no2)c(C)c1	.	95	.	.	.
Cc1nc2ccc(NC(=O)Cc3ccc4c(c3)OCCO4)cc2s1	84	.	.	.	.
Cc1ccc(C2c3c(C)nn(-c4ccc([N+](=O)[O-])cc4)c3N=C3C(=O)Nc4ccccc4N32)cc1 (stereo unspecified)	.	.	.	.	.
CCCc1ccc(C(=O)O/N=C(\N)c2ccccn2)cc1	.	.	76.9	.	.
O=C(Nc1ccc(Br)cc1)C1CCCN(C2=NS(=O)(=O)c3ccccc32)C1 (stereo unspecified)	/	/	/	.	/
O=C(/C=C/c1ccc(F)cc1)NC(=S)NNC(=O)c1cnccn1	.	.	.	.	109
C=CCN1C(=O)/C(=C/c2ccc(OC(C)=O)c(OCC)c2[N+](=O)[O-])SC1=S	.	.	.	/	77.3
Cc1nn(Cc2ccc(C(=O)Nc3nc4c(C)cccc4s3)o2)c(C)c1Br	.	.	.	.	57.6
O=C(c1ccccc1)c1cc2ccc(O)cc2oc1=O	.	.	95	.	62
CCOC(=O)c1sc(Nc2nc3ccc(OC)cc3s2)cc1C	.	.	.	.	50
SMILES	PolyA inhibitor	Calb FLC	Platelet DG rel	Yeast superoxide	SKKanGAS inh
COc1cccc(NC(=O)Nc2cc(C(=O)O)ccc2N2CC3CC(C2)c2cccc(=O)n2C3)c1 (stereo unspecified)	.	.	.	.	.
O=C(NNC(=O)c1cc(-c2cccc(Br)c2)nc2ccccc12)c1csc(N2CCOCC2)n1	.	.	.	.	56
CCn1c2ccccc2c2cc(NC(=O)CSc3nccc(=O)[nH]3)ccc21	.	.	.	.	.
COc1ccc(NC(=O)CSc2nc(O)cc(=O)n2-c2ccc(OC)cc2)cc1	.	.	.	.	53.6
CC(=C\c1ccccc1)/C=C1/SC(=S)N(CCCC(=O)O)C1=O	.	.	.	.	.
O=C(N/N=C(\c1ccccc1)c1ccccn1)c1cccc([N+](=O)[O-])c1	.	113.0	.	.	?
Cc1ccc(C)c(N=Nc2ccc(O)c3ncccc23)c1	.	108	.	.	92
CC(C)(C)OC(=O)CNC(=O)c1[nH]cnc1C(=O)NCCCCCNC(=O)OC(C)(C)C	.	.	.	.	.
COc1cccc(/C=N/NC(=O)c2cc3c(OC)ccc(OC)c3[nH]2)c1O	.	.	.	.	106
Cc1nnsc1C(=O)N/N=C/c1ccc2ccccc2c1O	.	.	.	.	56
Cc1cc2n(n1)C(c1cn(-c3ccccc3)nc1C)Nc1ccccc1-2 (stereo unspecified)	.	.	.	.	.
Cc1cc(OCC(=O)N2CCN(c3ccccn3)CC2)c(C)cc1Br	.	.	.	.	.
CN(C)CCOC(=O)c1sc2ccccc2c1Cl	.	110	.	.	.
Cc1ccc(-c2cc(C(=O)N3CCN(c4ccccc4O)CC3)c3ccccc3n2)o1	.	.	.	.	.
CCN(CC)c1ccc(-c2nn3c(-c4ccccc4OC)nnc3s2)cc1	.	.	.	.	55.9
CS/C(=N\S(=O)(=O)c1cccs1)Nc1cccc(Cl)c1C	85.9	.	.	.	.
CON/C=C(\C=Nc1ccccc1)c1ncc(C(F)(F)F)cc1Cl	.	.	.	.	.
Nn1cnnc1N/N=C/c1cc(Br)cc(Br)c1O	.	.	.	.	?
CCc1ccccc1NC(=O)C1CCN(c2cnccn2)CC1	.	.	.	.	.
CCCOC(=O)c1ccc(Oc2cn[nH]c2-c2ccc(OCC)cc2O)cc1	.	.	.	.	78
COc1cccc(/C=N/Nc2nc(Nc3ccc([N+](=O)[O-])cc3)nc(N3CCCC3)n2)c1O	.	72	.	.	73
Cc1ccc(S(=O)(=O)/N=C2\C=C(Nc3cccc(C(=O)O)c3)C(=O)c3ccccc32)cc1	.	.	.	.	87
COc1ccc(C(=O)NNC(=O)c2cccc(F)c2)cc1	.	?	.	.	.
Cc1cccc(OCc2nnc(SC(C)C(=O)Nc3ccc(N4CCOCC4)cc3)o2)c1 (stereo unspecified)	/	/	/	.	/
CC(=O)Nc1ccc(NC(=O)CCCN2C(=O)c3ccccc3C2=O)cc1	.	108	.	.	.
SMILES	PolyA inhibitor	Calb FLC	Platelet DG rel	Yeast superoxide	SKKanGAS inh
CC(OC(=O)c1ccc(Cl)nc1)C(=O)N1CCc2ccccc21 (stereo unspecified)	.	.	.	.	.
COc1ccc(N(CC(=O)NCc2ccc(C)cc2)S(=O)(=O)c2c(C)[nH]c(=O)[nH]c2=O)cc1	.	.	.	.	.
Nc1n[nH]c(C2CC2)c1N=Nc1ccc(Cl)c(Cl)c1	.	.	.	.	82
Cc1ccsc1C(=O)N/N=C/c1ccc2c(c1)OCO2	.	.	66	.	.
CC(C)c1ccc(OCC(=O)NNC(=S)NC(=O)c2ccco2)c(Br)c1	.	.	.	.	116.7
O=C1C=C(Nc2ccccc2)C(=O)c2ccccc21	.	.	.	.	.
Fc1ccc(CSc2nnc(-c3cnccn3)n2Cc2ccco2)cc1	.	?	.	.	.

Screening results as filed in PubChem.
